{"source": "the supplement of paper PMC6522484", "note": "± gives the standard deviation of the averaged measurements."}
{"test_system": "SW480", "assay": "cell viability (CellTiter-Glo) relative to plate median (fraction of plate median); higher = more viable cells", "details": "10 µM; treatment time 24 h; reporter: 7TFP", "procedure,_shortened": "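Each value averages two independent replicates in which the well signal was normalised to the plate median (webcellHTS2, additive, without log transformation). The signal was firefly luciferase or CellTiterGlo luminescence, read on parallel plates with a Tecan F500. The cells were colorectal cancer lines with stable lentiviral TCF/Wnt firefly luciferase reporters in 384-well plates, dosed 24 h after seeding with kinase inhibitor library compounds at a final 10 µM for 24 h.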"}
{"smiles": "CN[C@@H]1C[C@H]2O[C@@](C)([C@@H]1OC)n1c3ccccc3c3c4c(c5c6ccccc6n2c5c31)C(=O)NC4", "note": "[Staurosporine]", "cell viability": "0.68 ± 0.25"}
{"smiles": "Cc1ccccc1-n1c(Cn2ncc3c(N)ncnc32)nc2cccc(C)c2c1=O", "cell viability": "1 ± 0.036"}
{"smiles": "O=c1[nH]c2ccc(Cl)cc2c(N[C@@H]2CN3CCC2CC3)c1-c1nc2ccccc2[nH]1", "cell viability": "0.992 ± 0.025"}
{"smiles": "Cc1ccccc1-n1c(Cn2cnc3c(N)ncnc32)nc2cccc(C)c2c1=O", "cell viability": "0.947 ± 0.027"}
{"smiles": "COC[C@H]1OC(=O)c2coc3c2[C@@]1(C)C1=C(C3=O)[C@@H]2CCC(=O)[C@@]2(C)C[C@H]1OC(C)=O", "note": "[Wortmannin]", "cell viability": "0.963 ± 0.035"}
{"smiles": "CC(C)(C)c1cc(C=C(C#N)C#N)cc(Br)c1O", "cell viability": "0.91 ± 0.035"}
{"smiles": "CCN1CCN(C(=O)Cc2ccc(Nc3ncc(F)c(Nc4ccc(C(=O)Nc5ccccc5Cl)cc4)n3)cc2)CC1", "note": "[Aurora A Inhibitor I]", "cell viability": "0.927 ± 0.093"}
{"smiles": "Cn1cc(C2=C(c3cn(C4CCN(Cc5ccccn5)CC4)c4ccccc34)C(=O)NC2=O)c2ccccc21", "cell viability": "0.931 ± 0.081"}
{"test_system": "DLD1", "assay": "cell viability (CellTiter-Glo) relative to plate median (fraction of plate median); higher = more viable cells", "details": "5 µM; treatment time 24 h; reporter: 7TFP", "procedure,_shortened": "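Stable lentiviral TCF/Wnt firefly luciferase reporters (7TFP or TCF4/Wnt) were present in the colorectal cancer cell lines used. These cells received library compounds at a final 5 µM for 24 h, and parallel plates were read for firefly luciferase or CellTiterGlo luminescence. Each well was normalised to the plate median, and the value reported is the mean of two independent replicates.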"}
{"smiles": "O=[N+]([O-])c1ccc(O)c([N+](=O)[O-])c1", "cell viability": "0.981 ± 0.042"}
{"smiles": "Oc1ccc(Cl)cc1", "cell viability": "1.06 ± 0.064"}
{"smiles": "[N-]=[N+]=CC(=O)OC[C@H](N)C(=O)O", "cell viability": "0.717 ± 0.18"}
{"smiles": "CC(=O)[C@H]1CC[C@H]2[C@@H]3CC[C@H]4C[C@H](O)CC[C@]4(C)[C@H]3CC[C@]12C", "cell viability": "0.966 ± 0.049"}
{"smiles": "CN[C@@H]1C[C@H]2O[C@@](C)([C@@H]1OC)n1c3ccccc3c3c4c(c5c6ccccc6n2c5c31)C(=O)NC4", "note": "[Staurosporine]", "cell viability": "0.837 ± 0.027"}
{"smiles": "OCC(O)Cc1ccc2c(c1)OCO2", "note": "(configuration not stated)", "cell viability": "1.03 ± 0.095"}
{"smiles": "CN1CCc2cc3c(cc2C1O)OCO3", "note": "(configuration not stated)", "cell viability": "1.01 ± 0.026"}
{"smiles": "COS(C)(=O)=O", "cell viability": "1.07 ± 0.071"}
{"smiles": "Oc1cc(Cl)ccc1Oc1ccc(Cl)cc1Cl", "cell viability": "0.936 ± 0.078"}
{"smiles": "CCC(N)C(O)c1ccc(O)c(O)c1", "note": "(configuration not stated)", "cell viability": "1.02 ± 0.055"}
{"smiles": "CC1=C(O)C(=O)C=C2C1=CC=C1[C@@]2(C)CC[C@@]2(C)[C@@H]3C[C@](C)(C(=O)O)CC[C@]3(C)CC[C@]12C", "cell viability": "0.801 ± 0.11"}
{"smiles": "O=[N+]([O-])O[C@@H]1CO[C@H]2[C@@H]1OC[C@@H]2O", "cell viability": "0.98 ± 0.018"}
{"smiles": "CN[C@@H]1[C@@H](O)[C@@H](O[C@@H]2[C@@H](O)[C@H](O[C@H]3O[C@H](CN)CC[C@H]3N)[C@@H](N)C[C@H]2N)OC[C@]1(C)O.CN[C@@H]1[C@@H](O)[C@@H](O[C@@H]2[C@@H](O)[C@H](O[C@H]3O[C@H]([C@@H](C)N)CC[C@H]3N)[C@@H](N)C[C@H]2N)OC[C@]1(C)O.CN[C@@H]1[C@@H](O)[C@@H](O[C@@H]2[C@@H](O)[C@H](O[C@H]3O[C@H]([C@@H](C)NC)CC[C@H]3N)[C@@H](N)C[C@H]2N)OC[C@]1(C)O", "cell viability": "1.06 ± 0.17"}
{"smiles": "O=c1ccc2c(O)c3ccoc3cc2o1", "cell viability": "1.005 ± 0.0071"}
{"smiles": "C[C@H]1O[C@@H](O[C@H]2[C@@H](O)C[C@H](O[C@H]3[C@@H](O)C[C@H](O[C@H]4CC[C@@]5(C)[C@H](CC[C@@H]6[C@@H]5CC[C@]5(C)[C@@H](C7=CC(=O)OC7)[C@@H](O)C[C@]65O)C4)O[C@@H]3C)O[C@@H]2C)C[C@H](O)[C@@H]1O", "cell viability": "0.632 ± 0.13"}
{"smiles": "C[C@H]1CC[C@]2(NC1)O[C@H]1C[C@H]3[C@@H]4CC[C@H]5C[C@@H](O)CC[C@]5(C)[C@H]4CC[C@]3(C)[C@H]1[C@@H]2C", "cell viability": "0.956 ± 0.076"}
{"smiles": "COC(=O)NC(=S)Nc1ccccc1NC(=S)NC(=O)OC", "cell viability": "0.944 ± 0.071"}
{"smiles": "CCCC(=O)O[C@@H]1[C@@H](C)[C@@]2(O)[C@@H](C=C(CO)C[C@]3(O)C(=O)C(C)=C[C@@H]23)[C@@H]2C(C)(C)[C@]12OC(=O)CCC", "cell viability": "0.9955 ± 0.0021"}
{"smiles": "C[C@H](N)[C@H](O)c1ccc(O)c(O)c1", "cell viability": "0.971 ± 0.042"}
{"smiles": "CCOC(=O)C1C(C=C(C)C)C1(C)C", "note": "(configuration not stated)", "cell viability": "0.913 ± 0.11"}
{"smiles": "CCCC(C)C1(CC)C(=O)NC(=O)NC1=O", "note": "(configuration not stated)", "cell viability": "1 ± 0.079"}
{"smiles": "CN1[C@@H]2C[C@@H](OC(=O)[C@H](CO)c3ccccc3)C[C@H]1[C@@H]1O[C@@H]12", "cell viability": "1.04 ± 0.042"}
{"smiles": "COc1cc2occc2c2oc(=O)ccc12", "cell viability": "0.986 ± 0.076"}
{"smiles": "CN(C)C(=O)Oc1cc(OC(=O)N(C)C)cc(C(O)CNC(C)(C)C)c1", "note": "(configuration not stated)", "cell viability": "0.986 ± 0.021"}
{"smiles": "O=C(O)CC[N+](=O)[O-]", "note": "[BOVINOCIDIN (3-nitropropionic acid)]", "cell viability": "0.951 ± 0.025"}
{"smiles": "CC(C)=CCCC1(C)C=Cc2c(O)c3c(c(CC=C(C)C)c2O1)OC12C(=CC4CC1C(C)(C)OC2(C/C=C(/C)C(=O)O)C4O)C3=O", "note": "(configuration not stated)", "cell viability": "0.911 ± 0.11"}
{"smiles": "O=C(O)CCC1NCC2CC1CN1CCCCC21", "note": "(configuration not stated)", "cell viability": "0.999 ± 0.044"}
{"smiles": "CC(=O)Oc1c2c(c(CC=C(C)C)c3c1C(=O)C1=C[C@@H]4CC5C(C)(C)OC(C/C=C(\\C)C(=O)O)(C4=O)[C@@]15O3)OC(C)(CCC=C(C)C)C=C2", "note": "(some centres not stated)", "cell viability": "0.809 ± 0.046"}
{"smiles": "NCCCNCCSP(=O)(O)O", "cell viability": "1.02 ± 0.14"}
